Laboratory results taken from paper PMC11062922 (Nature Chemical Biology, 2023).
Read-outs that look alike come from different tables or passages of the source.

What was measured:
AAK1 = system: AAK1; set-up: species or system human, MV4-11 + K-562 + COLO205 + SK-N-BE2 + OVCAR-8; conditions: read-out: apparent Kd, n = 1
BMP2K = system: BMP2K; set-up: species or system human, MV4-11 + K-562 + COLO205 + SK-N-BE2 + OVCAR-8; conditions: read-out: apparent Kd, n = 1
CLK1 = system: CLK1; set-up: species or system human, MV4-11 + K-562 + COLO205 + SK-N-BE2 + OVCAR-8; conditions: read-out: apparent Kd, n = 1
CLK4 = system: CLK4; set-up: species or system human, MV4-11 + K-562 + COLO205 + SK-N-BE2 + OVCAR-8; conditions: read-out: apparent Kd, n = 1
CSNK2A1;CSNK2A3 = system: CSNK2A1;CSNK2A3; set-up: species or system human, MV4-11 + K-562 + COLO205 + SK-N-BE2 + OVCAR-8; conditions: read-out: apparent Kd, n = 1
CSNK2A2 = system: CSNK2A2; set-up: species or system human, MV4-11 + K-562 + COLO205 + SK-N-BE2 + OVCAR-8; conditions: read-out: apparent Kd, n = 1
FLT3 = system: FLT3; set-up: species or system human, MV4-11 + K-562 + COLO205 + SK-N-BE2 + OVCAR-8; conditions: read-out: apparent Kd, n = 1
FLT4 = system: FLT4; set-up: species or system human, MV4-11 + K-562 + COLO205 + SK-N-BE2 + OVCAR-8; conditions: read-out: apparent Kd, n = 1
GAK = system: GAK; set-up: species or system human, MV4-11 + K-562 + COLO205 + SK-N-BE2 + OVCAR-8; conditions: read-out: apparent Kd, n = 1
MELK = system: MELK; set-up: species or system human, MV4-11 + K-562 + COLO205 + SK-N-BE2 + OVCAR-8; conditions: read-out: apparent Kd, n = 1
NUAK1 = system: NUAK1; set-up: species or system human, MV4-11 + K-562 + COLO205 + SK-N-BE2 + OVCAR-8; conditions: read-out: apparent Kd, n = 1
Q6ZSR9 = Q6ZSR9 (human, UniProt Q6ZSR9); set-up: species or system MV4-11 + K-562 + COLO205 + SK-N-BE2 + OVCAR-8; conditions: read-out: apparent Kd, n = 1
Q6ZSR9, sequence (Q6ZSR9 whole entry, looked up): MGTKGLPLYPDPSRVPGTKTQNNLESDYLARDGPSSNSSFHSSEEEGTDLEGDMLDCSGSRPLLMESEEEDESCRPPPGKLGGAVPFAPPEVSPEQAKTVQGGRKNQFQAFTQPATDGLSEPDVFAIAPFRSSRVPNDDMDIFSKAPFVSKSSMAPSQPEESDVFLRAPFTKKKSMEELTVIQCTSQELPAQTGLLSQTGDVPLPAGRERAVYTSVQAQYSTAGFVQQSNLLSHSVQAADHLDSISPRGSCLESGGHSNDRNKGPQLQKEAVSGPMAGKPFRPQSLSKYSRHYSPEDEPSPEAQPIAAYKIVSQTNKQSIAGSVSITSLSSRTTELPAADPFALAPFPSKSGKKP

RET = system: RET; set-up: species or system human, MV4-11 + K-562 + COLO205 + SK-N-BE2 + OVCAR-8; conditions: read-out: apparent Kd, n = 1
SIK2 = system: SIK2; set-up: species or system human, MV4-11 + K-562 + COLO205 + SK-N-BE2 + OVCAR-8; conditions: read-out: apparent Kd, n = 1
PKN1 = system: PKN1; set-up: species or system human, MV4-11 + K-562 + COLO205 + SK-N-BE2 + OVCAR-8; conditions: read-out: apparent Kd, compound concentrations: 100 nM and 1000 nM (sheet 'Samples'), n = 1
PKN3 [1] = system: PKN3; set-up: species or system human, MV4-11 + K-562 + COLO205 + SK-N-BE2 + OVCAR-8; conditions: read-out: apparent Kd, compound concentrations: 100 nM and 1000 nM (sheet 'Samples'), n = 1;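 as to IC50: NanoBRET target engagement in HEK293T cells transiently expressing full-length PKN3 with C-terminal NanoLuc, displacement of fluorescent tracer K5 (500 nM), BRET read after 2 h equilibration at 37 °C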
PKN3 [2] = conditions: hek293t cells
GSK3A = system: GSK3A; set-up: species or system human, MV4-11 + K-562 + COLO205 + SK-N-BE2 + OVCAR-8; conditions: read-out: apparent Kd; compound concentrations: 100 nM and 1000 nM (sheet 'Samples'), CATDS: 2.3758867869594399E-2; n = 1
GSK3B = system: GSK3B; set-up: species or system human, MV4-11 + K-562 + COLO205 + SK-N-BE2 + OVCAR-8; conditions: read-out: apparent Kd; compound concentrations: 100 nM and 1000 nM (sheet 'Samples'), CATDS: 1.7085262625281698E-2; n = 1
PAK4 = system: PAK4; set-up: species or system human, MV4-11 + K-562 + COLO205 + SK-N-BE2 + OVCAR-8; conditions: read-out: apparent Kd; compound concentrations: 100 nM and 1000 nM (sheet 'Samples'), CATDS: 1.2005445098745401E-2; n = 1
[3] = compound concentrations:100 nM and 1000 nM (sheet 'Samples')

CNC(=O)c1ccccc1Nc1nc(Nc2ccc(N3CCOCC3)cc2)ncc1Cl.Cl [GSK1576028A]
potency estimated from few doses (AAK1; [3]): 142 nM
potency estimated from few doses (BMP2K; [3]): 1140 nM
potency estimated from few doses (CLK1; [3]): 260 nM
potency estimated from few doses (CLK4; [3]): 321 nM
potency estimated from few doses (CSNK2A1;CSNK2A3; [3]): 59.3 nM
potency estimated from few doses (CSNK2A2; [3]): 24.4 nM
potency estimated from few doses (FLT3; [3]): 616 nM
potency estimated from few doses (FLT4; [3]): 309 nM
potency estimated from few doses (GAK; [3]): 90.3 nM
potency estimated from few doses (MELK; [3]): 2220 nM
potency estimated from few doses (NUAK1; [3]): 92.2 nM
potency estimated from few doses (Q6ZSR9; [3]): 116 nM
potency estimated from few doses (RET; [3]): 93.9 nM
potency estimated from few doses (SIK2; [3]): 611 nM

CCn1c(-c2nonc2N)nc2c(C#CCN)ncc(OCCCN)c21.O=C(O)C(F)(F)F [GSK561866B]
potency estimated from few doses (PKN1; CATDS: 0.15879588217707499): 65.5 nM
potency estimated from few doses (PKN3 [1]; CATDS: 0.49894757840635401): 5.21 nM
IC50 (PKN3 [2]; read-out: Average, SD, n = 4): 7970 nM
IC50 (PKN3 [2]; read-out: Rep 1): 13000 nM
IC50 (PKN3 [2]; read-out: Rep 2): 11200 nM
IC50 (PKN3 [2]; read-out: Rep 3): 4910 nM
IC50 (PKN3 [2]; read-out: Rep 4): 2820 nM

O=C1N=C(NCCc2ccc(Cl)cc2)S/C1=C\c1ccc2ncccc2c1 [RO4498479-000]
potency estimated from few doses (AAK1; compound concentrations: 100 nM and 1000 nM (sheet 'Samples'), CATDS: 1.47357709485617E-2): 257 nM
potency estimated from few doses (BMP2K; compound concentrations: 100 nM and 1000 nM (sheet 'Samples'), CATDS: 1.0596911535971001E-2): 487 nM
potency estimated from few doses (CLK1; compound concentrations: 100 nM and 1000 nM (sheet 'Samples'), CATDS: 2.3801432407155699E-2): 123 nM
potency estimated from few doses (CLK4; compound concentrations: 100 nM and 1000 nM (sheet 'Samples'), CATDS: 1.10234043350519E-2): 447 nM
potency estimated from few doses (CSNK2A1;CSNK2A3; compound concentrations: 100 nM and 1000 nM (sheet 'Samples'), CATDS: 1.63252209283915E-2): 216 nM
potency estimated from few doses (CSNK2A2; compound concentrations: 100 nM and 1000 nM (sheet 'Samples'), CATDS: 1.5998355653452E-2): 224 nM
potency estimated from few doses (FLT3; compound concentrations: 100 nM and 1000 nM (sheet 'Samples'), CATDS: 1.0367577324715899E-2): 511 nM
potency estimated from few doses (FLT4; compound concentrations: 100 nM and 1000 nM (sheet 'Samples'), CATDS: 1.0631245795833501E-2): 483 nM
potency estimated from few doses (GAK; compound concentrations: 100 nM and 1000 nM (sheet 'Samples'), CATDS: 1.9710228455472299E-2): 161 nM
potency estimated from few doses (GSK3A): 123 nM
potency estimated from few doses (GSK3B): 201 nM
potency estimated from few doses (MELK; compound concentrations: 100 nM and 1000 nM (sheet 'Samples'), CATDS: 8.0269577096188198E-3): 1000 nM
potency estimated from few doses (NUAK1; compound concentrations: 100 nM and 1000 nM (sheet 'Samples'), CATDS: 8.4437303302316406E-3): 860 nM
potency estimated from few doses (PAK4): 375 nM
potency estimated from few doses (PKN1; CATDS: 9.0371010763674806E-3): 713 nM
potency estimated from few doses (PKN3 [1]; CATDS: 1.12150497096419E-2): 431 nM
potency estimated from few doses (Q6ZSR9; compound concentrations: 100 nM and 1000 nM (sheet 'Samples'), CATDS: 1.3986845405836199E-2): 282 nM
potency estimated from few doses (RET; compound concentrations: 100 nM and 1000 nM (sheet 'Samples'), CATDS: 1.4080551975431E-2): 278 nM
potency estimated from few doses (SIK2; compound concentrations: 100 nM and 1000 nM (sheet 'Samples'), CATDS: 1.14849273453617E-2): 410 nM
